This is a sample that favours compounds with a hit; in the whole collection about 2.4% have one here.
POLI inh: DNA polymerase iota (human) inhibition; Q9UNA4; Pol iota fluorescent replication assay, 10 min; Potency, µM (highest dose often 115 µM), for inactives: at the top dose activity, negative = inhibition, usual class: inhibitors; hit rate 1% among 390,000; note: potency is the fitted concentration of half-maximal effect
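Pol iota at 10 nM preincubated 15 min with compounds at room temperature; reaction started with fluorescent substrate, 50 nM final. Fluorescence read kinetically at 0 and 10 min; buffer-only wells as negative control.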
FEN1 inhibitor: inhibitors of human flap endonuclease 1. P39748. Recombinant FEN1 flap cleavage, fluorescence, 15 min. Potency, µM (series often up to 114 µM), for inactives: top-dose activity change, negative = inhibition, usual class: inhibitors. hit rate 0.35% among 390,000. AID 588795; note: potency is the fitted concentration of half-maximal effect; % is set by controls: 0 for no effect and ±100 for the full control effect; nearly all actives have a fitted effect of over 65% in size
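Concentration–response screening of FEN1 (10 nM): 15 min compound preincubation at room temperature, reaction started with 50 nM substrate and read at 0 and 15 min. Corrected, normalized data were fitted by a four-parameter Hill equation.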
Pol kappa inh-1: blocks human DNA polymerase kappa activity; Q9UBT6; AID 588579; Potency, µM (series often up to 107 µM), without a hit: at the top dose activity, negative = inhibition, actives largely listed as inhibitors; hit rate 0.53% among 400,000; purified Pol kappa, fluorescent DNA synthesis assay, 10 min; note: potency is the fitted concentration of half-maximal effect; % is set by controls: 0 for no effect and ±100 for the full control effect
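First, compounds were pin-transferred onto 10 nM Pol kappa. After 15 min at room temperature, substrate was added to 50 nM final. Fluorescence was then measured kinetically at 0 and 10 min.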
Pol eta inh-1: blocks human DNA polymerase eta activity; Potency, µM (series often up to 114 µM), inactives show at the highest dose activity change, negative = inhibition, most hits filed as inhibitors; hit rate 1.2% among 390,000; AID 588591; Q9Y253; recombinant Pol eta, fluorescent DNA replication assay; note: potency is the fitted concentration of half-maximal effect; % is set by controls: 0 for no effect and ±100 for the full control effect
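Pol eta (10 nM) was preincubated with compounds for 15 min at room temperature, after which fluorescent replication substrate (50 nM final) was added to start the reaction. Fluorescence was read kinetically at 0 and 10 min.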
WRN inhibitor: WRN helicase (human) inhibition; Q14191; WRN helicase unwinding, fluorescent forked duplex, kinetic; Potency, µM (doses to about 114 µM), inactives show top-dose activity change, negative = inhibition, actives largely listed as inhibitors; hit rate 0.46% among 360,000; note: potency is the fitted concentration of half-maximal effect; % is set by controls: 0 for no effect and ±100 for the full control effect; nearly all actives have a fitted effect of over 55% in size
Target sequence (Q14191 whole entry, looked up): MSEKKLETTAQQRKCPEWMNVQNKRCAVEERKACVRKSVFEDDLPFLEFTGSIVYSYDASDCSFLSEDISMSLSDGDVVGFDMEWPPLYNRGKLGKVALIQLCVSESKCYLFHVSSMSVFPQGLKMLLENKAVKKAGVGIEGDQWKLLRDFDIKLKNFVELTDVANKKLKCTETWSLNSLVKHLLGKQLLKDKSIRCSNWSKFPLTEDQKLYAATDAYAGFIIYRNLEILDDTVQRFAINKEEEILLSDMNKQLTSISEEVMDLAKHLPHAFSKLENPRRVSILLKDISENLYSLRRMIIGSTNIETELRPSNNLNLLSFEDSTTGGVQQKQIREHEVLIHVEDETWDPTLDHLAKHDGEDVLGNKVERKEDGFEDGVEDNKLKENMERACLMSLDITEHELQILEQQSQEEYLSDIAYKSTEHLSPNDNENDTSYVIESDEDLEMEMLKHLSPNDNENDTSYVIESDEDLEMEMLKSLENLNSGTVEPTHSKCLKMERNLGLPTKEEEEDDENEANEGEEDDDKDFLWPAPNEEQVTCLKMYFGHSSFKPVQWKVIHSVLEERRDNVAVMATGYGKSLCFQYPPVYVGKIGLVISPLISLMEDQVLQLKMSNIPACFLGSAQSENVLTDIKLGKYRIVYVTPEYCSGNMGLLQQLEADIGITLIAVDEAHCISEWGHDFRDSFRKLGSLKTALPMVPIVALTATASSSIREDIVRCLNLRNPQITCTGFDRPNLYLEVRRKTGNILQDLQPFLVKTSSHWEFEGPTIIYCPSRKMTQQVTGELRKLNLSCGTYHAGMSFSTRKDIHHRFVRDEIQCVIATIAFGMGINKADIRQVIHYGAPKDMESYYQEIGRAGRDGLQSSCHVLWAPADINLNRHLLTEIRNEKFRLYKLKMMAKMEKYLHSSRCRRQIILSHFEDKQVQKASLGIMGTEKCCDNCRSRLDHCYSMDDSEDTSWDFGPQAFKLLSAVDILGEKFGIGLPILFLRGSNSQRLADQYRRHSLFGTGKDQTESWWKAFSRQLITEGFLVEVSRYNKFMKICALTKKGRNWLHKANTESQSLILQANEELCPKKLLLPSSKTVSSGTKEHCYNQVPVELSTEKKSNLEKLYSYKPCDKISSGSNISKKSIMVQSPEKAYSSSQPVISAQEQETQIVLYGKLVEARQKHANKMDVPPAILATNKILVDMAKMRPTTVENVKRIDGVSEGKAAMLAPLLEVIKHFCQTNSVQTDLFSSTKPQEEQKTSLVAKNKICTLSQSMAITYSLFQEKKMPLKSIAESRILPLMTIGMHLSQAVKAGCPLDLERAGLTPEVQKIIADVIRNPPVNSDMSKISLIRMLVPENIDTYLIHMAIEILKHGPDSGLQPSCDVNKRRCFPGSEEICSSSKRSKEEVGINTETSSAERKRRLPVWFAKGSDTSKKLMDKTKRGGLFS
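Primary qHTS, 1536-well format. 20 nM WRN + compound, 15 min RT; start with 100 nM forked fluorophore/quencher duplex, 2 mM ATP (final); kinetic read ex 525/em 598 nm.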
POLB inh: DNA polymerase beta (human) inhibition; P06746; Pol beta primer extension/strand displacement, fluorescence kinetic; Potency, µM (series often up to 114 µM), for the others: top-dose activity change, negative = inhibition, hits mostly inhibitors; hit rate 1.3% among 340,000; note: potency is the fitted concentration of half-maximal effect; % is set by controls: 0 for no effect and ±100 for the full control effect
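Values derive from four-parameter Hill fits of normalized kinetic data: reads at 0 and 10 min following addition of 50 nM substrate to 10 nM Pol beta preincubated 15 min with compound.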
PGK validate: blocks T. brucei phosphoglycerate kinase; shares compounds with Pol kappa inh-1; TbPGK coupled GAPDH assay, Kinase-Glo luminescence; Potency, µM (series often up to 57.5 µM), for the others: top-dose activity change, negative = inhibition, most hits filed as inhibitors; hit rate 79% among 500; AID 686980; note: potency is the fitted concentration of half-maximal effect; % is set by controls: 0 for no effect and ±100 for the full control effect; nearly all actives have a fitted effect of over 65% in size
Pol iota confirm: Confirm cherry-picked inhibitors of human polymerase iota. Pol iota primer extension, TAMRA/BHQ fluorescence. Potency, µM, usual class: inhibitors. shares compounds with Pol kappa inh-1. hit rate 77% among 1,500; note: potency is the fitted concentration of half-maximal effect
GALK inh confirm: galactokinase (human) inhibition, confirmation | hit rate 70% among 150 | shares compounds with Pol eta inh-1 | AID 2015 | Potency, µM (highest dose often 115 µM), without a hit: at the top dose activity, negative = inhibition, usual class: inhibitors | purified GALK, Kinase-Glo ATP depletion luminescence
Redox cycling: counter-screen for GALK inhibitors: redox cycling H2O2 generation | shares compounds with Pol eta inh-1 | Phenol red-HRP H2O2 redox cycling, absorbance 600 nm | Potency, µM (series often up to 115 µM), without a hit: at the highest dose activity change, negative = H2O2 signal, hits mostly inhibitors | hit rate 40% among 150 | AID 2035
HEK293 viability: counter-screen for GALK inhibitors: HEK293 cell cytotoxicity | hit rate 10% among 170 | Potency, µM (titrated, usually from 46.1 µM), for inactives: at the highest dose activity change, negative = cytotoxicity, hits mostly inhibitors | shares compounds with Pol eta inh-1 | AID 2547 | HEK-293 viability, ATP luminescence (CellTiter-Glo), 24/48 h; note: potency is the fitted concentration of half-maximal effect; % is set by controls: 0 for no effect and ±100 for the full control effect
Pol kappa inh-2: Pol kappa (human) inhibition, cherry-pick confirmation. shares compounds with Pol eta inh-1. purified Pol-kappa, fluorescent strand-displacement substrate. Potency, µM, usual class: inhibitors. hit rate 76% among 920; note: potency is the fitted concentration of half-maximal effect
Pol eta inh-2: confirmation of human DNA polymerase eta inhibitors. hit rate 64% among 2,600. Pol eta primer extension, TAMRA/BHQ fluorescence, 10 min. AID 720502. Potency, µM, actives largely listed as inhibitors. shares compounds with Pol eta inh-1; note: potency is the fitted concentration of half-maximal effect
* hit, by the source's call; ? = inconclusive; / = not tested or not shown; ! = repeats disagree; [ ] = dose if it differs, or a comment. Calls come from the whole dose curve; as a rule, active = well fitted curve in the direction sought with a large enough effect; inconclusive = small, poorly fitted or top-dose-only effect, or another doubt; inactive = no such curve, though single readings can be large; an effect the other way counts as inactive or inconclusive.

SMILES | POLI inh | FEN1 inhibitor | Pol kappa inh-1 | Pol eta inh-1 | WRN inhibitor | POLB inh | Pol iota confirm | Pol eta inh-2 | others
Cc1ccn2c(c1)nc(=O)c1cc(S(=O)(=O)N3CCC(C)CC3)c(Cl)cc12 | 12.0% | 14.5% | -2.4% | -11.2% | / | -9.5% | / | /
O=C(NCc1ccccc1Cl)C(=O)NCC(c1ccco1)S(=O)(=O)c1cccs1 (stereo unspecified) | 10.9% | 15.1% | -4.7%[60.1 µM] | -18.2% | / | -22.4% | / | /
Cc1nc2ccccc2n1CCc1nc2c3ccccc3nc(SCC(=O)Nc3ccc(C(C)C)cc3)n2n1 | ? | -9.2% | -4.3%[60.1 µM] | -23.2% | / | -0.2% | / | /
Cc1nnc(SCC2=C(C(=O)O)N3C(=O)C(NC(=O)c4cc(F)c(F)cc4Cl)C3SC2)s1 (stereo unspecified) | ? | -0.6% | ? | 20µM* | -6.2%[11.6 µM] | ? | / | 33.8*
CC(C)S(=O)(=O)C1=NSC2=NC(=O)/C(=C\c3ccc(-c4cccc(C(=O)O)c4)o3)C(=N)N21 | 5.62µM* | 22.4µM* | 28.2µM* | 7.94µM* | ? | 31.6µM* | / | 30.1* | Pol kappa inh-2=16.8*
COc1cccc(/C=N/NC(=O)c2cc3cc([N+](=O)[O-])ccc3s2)c1O | 14.1µM* | 50.1µM* | -22.4% | 3.55µM* | 35.5µM* | 3.55µM* | / | 47.8* | PGK validate=2.91µM*
Nc1c(/C=C2/C=CC(=O)C(O)=C2)c(=O)nc2sc(CC(=O)N3CCCC3)nn12 | 3.16µM* | ? | ? | 3.98µM* | 39.8µM* | 7.94µM* | 23.8* | 5.36*
Cc1ccc(C(=O)C=Cc2cccc(C)c2)cc1 | ? | -21.9% | 1.2% | -28.0% | 0.7% | / | / | /
CC(=O)c1cccc(NC(=O)COC(=O)c2ccccc2OCc2cccc(Br)c2)c1 | ? | -10.9% | -2.5% | / | / | / | / | /
O=C1C=CC(n2cc(F)c(=O)[nH]c2=O)O1 (stereo unspecified) | / | / | / | 20µM* | -13.7% | / | / | ? | PGK validate=18.3µM*
Cn1c(C(=O)NC2CCCCC2)cc2sccc21 | 17.8% | -6.6% | 3.1% | -8.3% | 7.6% | 18.3% | / | / | PGK validate=?
O=c1cnc2cnc(Nc3ccccc3)nc2n1CCc1ccccc1 | / | / | -4.7%[60.1 µM] | / | / | / | / | /
C/C=C/C=C/C(=O)[C@@H]1[C@@H]([C@]2(C)OC(=O)C(C)=C2O)[C@H]2/C(=C(O)/C=C/C=C/C)C(=O)[C@]1(C)C(=O)C2(C)O (stereo partly specified) | 2.82µM* | ? | 8.91µM* | 2.51µM* | ? | -20.3% | 11.9* | 4.26*
O=C(NNC(=O)c1ccccc1Br)c1ccc2nc[nH]c2c1 | ? | -24.8% | ? | 22.4µM* | -24.1% | 22.4µM* | ? | 53.6*
O=C(CSc1ccccn1)Nc1ccc2ccccc2c1 | / | / | / | / | / | -14.1% | / | /
CCCNC(=O)Cn1c(SCc2ccccc2C)nc2ccncc21 | 25.2% | -7.8% | -9.1% | / | / | / | / | /
CCc1ccc(C(=O)c2cn(CC(=O)Nc3ccc4c(c3)OCO4)c3ccc(CC)cc3c2=O)cc1 | -93.7% | 3.2% | -4.6% | 89.1µM* | / | 4.47µM* | 42.3* | ?
CCOc1ccc(-c2cc3c(=O)n(CC(=O)Nc4cc(F)ccc4C)ccn3n2)cc1 | 12.3% | -0.9% | -0.2%[60.1 µM] | 0.4% | / | 0.1% | / | /
Cc1ccc[n+](-c2nc([O-])sc2C=O)c1 | ? | -12.5% | ? | 22.4µM* | -17.3%[11.6 µM] | ? | ? | ?
O=c1cc(-c2cc(O)c(O)c([C@@H]3O[C@H](CO)[C@@H](O)[C@H](O)[C@H]3O)c2)oc2cc(O[C@@H]3O[C@H](CO)[C@@H](O)[C@H](O)[C@H]3O)cc(O)c12 | / | / | 11.2%[60.1 µM] | / | / | / | / | /
O=C1C(SCCO)=C(SCCO)C(=O)c2ccccc21 | 1.12µM*! | ? | ? | 15.8µM* | 79.4µM* | 5.5%[57.1 µM] | 23.8* | 23.9* | GALK inh confirm=18.8µM*;Redox cycling=10.6µM*;HEK293 viability=?
Cc1cc(NC(=O)CSc2ccc(-c3nc4cc(C)c(C)cc4[nH]3)cn2)no1 | 22.7% | 6.5% | 8.3% | -16.4% | -22.5% | -0.4% | / | / | PGK validate=4.9%
N#Cc1c(-c2ccccc2)nc(SCC(=O)N2c3ccccc3Sc3ccccc32)[nH]c1=O | ? | 89.1µM* | -13.9% | 39.8µM* | ? | 25.1µM* | 84.4* | ? | GALK inh confirm=29.8µM*;Redox cycling=-4.0%;HEK293 viability=1.1%
CC(C)(C)c1ccc(S(=O)(=O)c2cnc(SCC(=O)Nc3ccc(F)c(Cl)c3)[nH]c2=O)cc1 | ? | 50.1µM* | ? | 28.2µM* | / | 79.4µM* | ? | ?
CCC(COC)Oc1cc(NCc2ccccc2)c2ncn(C(C)C)c2c1 (stereo unspecified) | 3.16µM* | ? | 4.8% | 79.4µM* | ? | / | 47.4* | 75.7*
OCC(O)C[n+]1cccc(Br)c1 (stereo unspecified) | 1.7% | -11.9% | -3.1% | / | / | / | / | /
O=C(O)C(c1ccccc1)N1C(=O)/C(=C\c2ccc(-c3ccccc3Cl)o2)SC1=S (stereo unspecified) | 11.2µM* | 50.1µM* | -12.3% | 39.8µM* | 50.1µM* | ? | 59.7* | 37.9* | PGK validate=8.19µM*;Pol kappa inh-2=10.6*
COc1ccccc1/C=C1\S/C(=N/NC(=O)c2cccc(Br)c2)NC1=O | 6.0% | -20.8% | -21.6% | 39.8µM* | ? | -27.3% | / | ?
Oc1ccc(NCc2ccccc2OCc2ccc(Cl)cc2)cc1 | ? | -15.1% | ? | -16.1% | / | ? | / | ?
C=CCNC(=O)c1ccc(Cn2c(=S)[nH]c3cc4c(cc3c2=O)OCO4)cc1 | 20µM* | ? | 79.4µM* | ? | ? | -14.1% | 67* | / | Pol kappa inh-2=47.4*
